Test results from ChEMBL document CHEMBL4513216, “Probing the Open Global Health Chemical Diversity Library for Multistage-Active Starting Points for Next-Generation Antimalarials” (ACS Infect Dis, 2020).
Among all 69,000 compounds or so, about 8,600 (12%) showed an effect of 50% or more. What follows is part of a selection rich in strong results, with near analogues and random picks from the rest.

Tested on: Plasmodium berghei
Test: Screen against P. berghei liver stage (PbLuc), transformed with Luciferase, at 10uM
Assay type: functional, HepG2
Details: tested at 10 uM

Row | Structure (SMILES) | INHIBITION [%]
1 | O=C(Cn1ccnc1)N1C[C@@H]2CC[C@H](Oc3ccc(Cl)cc3)[C@@H]2C1 | 56
2 | CCN1CCN(CCCNC(=O)NC(C)c2nncn2C)CC1 (centres undefined) | 40
3 | Cc1cc(=O)n2ncnc2n1CC(O)c1ccc(F)cc1F (centres undefined) | 57.6
4 | C[C@@H]1CN(C(=O)NC2CC2)C[C@]12CCN(c1ccsc1)C2=O | 17.1
5 | COc1ccccc1CNC(=O)N1CCCC(CO)C1 (centres undefined) | -10.7
6 | COc1ccc(CSc2nnc(N)n2C2CC2)cc1Cl | 46.3
7 | COCCCNC(=O)NCc1ccc(C)cc1 | 48.8
8 | Cc1cc(C)n(Cc2cccc(C(=O)NCCSCC(C)(C)O)c2)n1 | 0.426
9 | Cc1cccc(CN2CCC3(CC(C(=O)NCC(C)C)=NO3)C2)c1 (centres undefined) | 76.2
10 | COC(=O)CC(NC(=O)c1ccccc1OC)c1cccs1 (centres undefined) | 40
11 | CC(C)Oc1ccc(CN2CCCC(N3CCCC3)C2)cc1CO (centres undefined) | 20
12 | O=c1occ(CN2CCSCC2)c(O)c1CN1CCCC1 | 4.93
13 | CC(c1ccc(F)cc1)n1ccnc1-c1cc2n(n1)CCCNC2 (centres undefined) | 58.3
14 | Nc1nc(CN2CCCC2Cn2cncn2)nc2ccccc12 (centres undefined) | -26.22
15 | CCc1ncnc(N2CCCC(c3cc(C(N)=O)[nH]n3)C2)c1F (centres undefined) | -24
16 | CC1c2ncc(COc3cccnc3)n2CCN1Cc1cnn(C)c1 (centres undefined) | 34
17 | CCc1ccc(C2COCCN2C(=O)Nc2cc(C)on2)o1 (centres undefined) | -107
18 | CC(C)=CCN1CCN(Cc2cccc(C)n2)CC1CCO (centres undefined) | 67.4
19 | Cc1cc(C)c(CNC(=O)NCc2ccc(F)cc2)c(=O)[nH]1 | 27.6
20 | Cc1nnc(NC(=O)CN2CCc3nn(C)c(=O)cc3C2)s1 | 62.9
21 | COCCn1cc2c(n1)C(CNCc1nccs1)OCC2 (centres undefined) | 26.3
22 | Cc1c(CCC(=O)Nc2ccc(Cl)cn2)cnn1C | -23.4

Row | Structure (SMILES) | INHIBITION [%]
23 | COCc1nc(C(=O)N2CCCC(n3ccnc3)C2)cs1 (centres undefined) | 59
24 | OC1(CN2CCCC2)CCCN(Cc2cnc(-c3ccco3)nc2)C1 (centres undefined) | 61
25 | COc1cccc(CN(C)C(=O)c2ccc(NC(C)=O)s2)c1OC | 61.1
26 | Cc1nc(C)c(C(=O)N2CCCC(n3ccnc3C)C2)s1 (centres undefined) | 21.7
27 | Cc1nn(C)c(C)c1-c1cncc(C2CCN(S(C)(=O)=O)CC2)n1 | 34.7
28 | Cc1ccnc(NC(=O)C(C)Cn2cncn2)c1 (centres undefined) | 28.4
29 | O=C(c1cscn1)N1CC[C@H]2C[C@@H](c3ccncn3)O[C@@H]2C1 | 43.9
30 | COCC(C)N(Cc1ccccc1OC)C(=O)c1cc(C)[nH]c(=O)c1 (centres undefined) | 29.4
31 | Cc1ncsc1CN(C)C(=O)CC1CCOc2ccccc21 (centres undefined) | -1.35
32 | CN(Cc1ccncc1)Cc1cnn(-c2ccc(F)cc2)c1 | 51.8
33 | O=C(NS(=O)(=O)Cc1ccc(F)cc1)C1CCOc2ccccc21 (centres undefined) | 50.7
34 | C=C(C)CN1CCC(NC(=O)Nc2ccc(F)c(C(N)=O)c2)CC1 | 42.3
35 | CCC(=O)Nc1cccc(OCC(=O)N(C)Cc2nccn2CC)c1 | 66.1
36 | COc1ccccc1NC(=O)c1[nH]nc(C(C)C)c1Br | -101
37 | COCc1ccccc1C(=O)N(C)Cc1ncc(C)c(OC)c1C | 50.1
38 | CC(C)[C@@H]1CN(Cc2c[nH]nc2-c2ccc(F)cc2)C[C@H]1NS(C)(=O)=O | -5.22
39 | Cc1cc(C(=O)N(C)Cc2ccoc2)c(NC(=O)C(C)(C)C)s1 | -28.9
40 | COc1ncccc1CNCc1c(C)nn(C)c1N1CCOCC1 | -10.1
41 | Cc1cnc(NC(=O)c2ccc(-n3ncc(C#N)c3N)cc2)s1 | 47.3
42 | CCN(CC)C(=O)C1CCCN(c2ncnc3oc(C)nc23)C1 (centres undefined) | 3.46
43 | O=C(Cn1ccnc1)N1CC[C@H](Oc2cccc(F)c2)[C@@H](O)CC1 | 13.85
44 | Cc1nc(CN2C(=O)CCC23CCN(c2ncccn2)CC3)cs1 | -38.1

Row | Structure (SMILES) | INHIBITION [%]
45 | CCOCC1CN(C(=O)c2cnoc2C)Cc2cnn(C)c21 (centres undefined) | -11.2
46 | COC(=O)c1ccc(S(=O)(=O)NCc2cccnc2N(C)C)cc1 | 52.7
47 | CCOc1ccc(-n2nnc(C(=O)O)c2-c2ccncc2)cc1 | 15
48 | Cc1ccc2cc(C(=O)N3CCCN(C)CC3)ccc2n1 | 48
49 | CC1c2ncc(Cn3cccn3)n2CCN1S(C)(=O)=O (centres undefined) | 43
50 | OCC1CCCN1c1cc(NCCc2ccsc2)ncn1 (centres undefined) | 66.3
51 | COc1cccc(CCC2CCCN(C(C)=O)C2)c1 (centres undefined) | -10.9
52 | c1ccc(NCc2ccc(Cn3ccnc3)cc2)nc1 | 6.7
53 | O=C(NCCN1CCOCC1)c1nc(-c2ccc3[nH]ccc3c2)no1 | -50.8
54 | Cc1nc(C)c2c(n1)CCN(C(=O)CC1CC1)CC2 | 19.9
55 | COc1cccc(C(C(=O)O)N2CCCN(c3ccnc(C)c3)CC2)c1 (centres undefined) | 27.6
56 | CC(=O)Nc1nc(CS(=O)(=O)CCCc2ccccc2)cs1 | -25.2
57 | COCCNC(=O)c1ccc2c(=O)n3c(nc2c1)CCCCC3 | 40.8
58 | CC1=Nc2c(c(=O)[nH]n2C(C)C)C(c2ccsc2)S1 (centres undefined) | 30
59 | CCc1nnc(CN(CC)C(=O)C2CCC(=O)N(C3CCCC3)C2)o1 (centres undefined) | 15.3
60 | Cc1csc(N2CCCN(C3Cc4ccccc4C3)CC2)n1 | 73.9
61 | Cc1cccc(C)c1-n1nnnc1C1(NCc2ccco2)CCCC1 | 45.4
62 | CCOc1cc(CN[C@@H]2COC[C@H]2Cc2cc(C)no2)ccc1O | 74.9
63 | CNc1nc(N2CCN(C)C(CCO)C2)nc2c1CCC2 (centres undefined) | 23.5
64 | Fc1cccc(N2CCOC3(CCCN(c4cnccn4)C3)C2)c1 (centres undefined) | 41
65 | Cc1nccc(C2CCCN(S(=O)(=O)N3CCOCC3)C2)n1 (centres undefined) | 24.075
66 | CCC(CC)C(=O)NCc1cn2cc(Br)ccc2n1 | 50

Row | Structure (SMILES) | INHIBITION [%]
67 | CN(C)CC1CN(c2cnc3ccccc3n2)CCO1 (centres undefined) | 38.8
68 | NC(=O)CN1CCC(Nc2ccnc3ccc(Cl)cc23)CC1 | 15.1
69 | COc1ccccc1OC(C)CNC(=O)c1cnc[nH]1 (centres undefined) | -15.5
70 | CCN1CCOC(CNCc2ccc(C)s2)C1 (centres undefined) | 73.6
71 | Cn1cc(CN2CCC[C@]3(C[C@H](Oc4ccccn4)CO3)C2)cn1 | 46.4
72 | Cc1ccc(-c2nc(CN3CCCC3Cn3cncn3)cs2)o1 (centres undefined) | -15.5
73 | Nc1cc(-c2cccs2)nn(CC(=O)NCC2CCCCC2)c1=O | 6.32
74 | CCCN1CCCn2nc(CNS(=O)(=O)c3cnn(CC)c3)cc2C1 | 29.1
75 | CC(Cn1cc(Cl)cn1)C(=O)Nc1ccc(CN2CCCCCC2)cc1 (centres undefined) | 10.9
76 | Cc1nc(CN2CC[C@@H](OCC3CC3)[C@@H]2Cc2cccnc2)cs1 | 10.5
77 | O=C(NCCCn1ccnc1)N1CCCC1c1ccsc1 (centres undefined) | 28.4
78 | CNC(=O)N1CCC2(CC1)CN(C(C)C)Cc1cc(F)ccc12 | 42.3
79 | CN(CCOc1cccc(S(C)(=O)=O)c1)c1ccccc1 | 81.1
80 | Cc1cccc(CN2C[C@@H]3CN(C(=O)c4cnccn4)C[C@@H]3C2=O)n1 | 43.2
81 | O=C(N[C@@H]1CCN(Cc2cc3ccccc3s2)C[C@H]1O)c1cccnc1 | 22
82 | Cc1nc(-c2ccco2)ccc1C(=O)NCCCN1CCOCC1 | 24.3
83 | Nc1cc2c(nn1)CCN(C(=O)CCc1ccc3c(c1)OCO3)C2 | 32.9
84 | CC(C)NC(=O)CN1CCCNCC1 | 3.77
85 | Cn1nc(Br)c2c(NCCSCCCO)ncnc21 | 23.1
86 | Cn1cccc1C(=O)N1CCc2ccc(=O)n(C)c2CC1 | 21.4
87 | Cc1ccc(N2CCCC(NCc3cscn3)C2)nn1 (centres undefined) | 26.8
88 | CS(=O)(=O)N1CCCC(c2cccc(-c3ccccc3F)n2)C1 (centres undefined) | 12.675

Row | Structure (SMILES) | INHIBITION [%]
89 | O=C(Cc1cccc(O)c1)NCCNc1nccc(C(F)(F)F)n1 | 0.71
90 | O=C([C@@H]1CCO[C@@H]2CCN(CCc3ccccc3)C[C@@H]21)N1CCCC1 | -101
91 | CC(C)c1cc(NC(=O)CN2CCCC(Cn3cncn3)C2)on1 (centres undefined) | 5.58
92 | CC(C)COCCC(=O)NCc1cn2cc(Br)ccc2n1 | 55.1
93 | O=C(CCn1ccc2cc(Br)ccc21)NCc1ccc(C(=O)O)cc1 | 19
94 | O=c1ccc2c(n1CC1CC1)CCC(NS(=O)(=O)C1CC1)C2 (centres undefined) | 14.8
95 | CCNc1cc2c(nn1)CCN(C(=O)c1cc3ccccc3o1)C2 | 17.4
96 | Cc1cc(C)n(CC2CCCN2Cc2nc(N)c3ccccc3n2)n1 (centres undefined) | 37.9
97 | CCSc1cncc(NCc2ccc(N3CCNC(=O)C3)cc2)n1 | 82.2
98 | CCn1cc(-c2cc(C(F)(F)F)n(CCCN)n2)cn1 | 8.53
99 | CC(O)c1cnn(-c2ccccc2)c1 (centres undefined) | -6.04
100 | Cc1nn(C)c2ncnc(N3CCC(O)(CN4CCCC4)CC3)c12 | 30
101 | CCn1cnnc1C1CCN(C(=O)c2cccc(OC)c2OC)CC1 | 22.3
102 | Cc1nc2c(c(C)c1CC(=O)Nc1ccnn1C(C)C)c(=O)[nH]n2C | -1.33
103 | CCCc1nc(N[C@H]2COC[C@@H]2N2CCCC2)c2cnn(C)c2n1 | 25.8
104 | CN(CCc1ccccn1)C(=O)C(O)c1cc(Cl)cc(Cl)c1 (centres undefined) | 10.1
105 | Cc1nn(C)c2nc(N3CCN(Cc4nccn4C)CC3)sc12 | 37.6
106 | CCc1ccc(S(=O)(=O)Nc2ccc(F)cc2C(=O)O)s1 | 5.605
107 | Cc1cc(C)n(CC(C)NCc2cnc3c(C)cccn23)n1 (centres undefined) | 60.4
108 | Fc1ccccc1CNc1ccnc(C2CCNCC2)c1 | 26.7
109 | O=C(N1CCOCC1)N1CCc2ncnc(NC3CCC3)c2CC1 | -2.35
